A selection: hits, their analogues and other compounds. The true share with any hit is near 19%.
HT1080NT lethal: qHTS for induction of synthetic lethality in tumor cells producing 2HG: qHTS for the HT-1080-NT fibrosarcoma cell line. HT-1080-NT fibrosarcoma viability, CellTiter-Glo ATP luminescence, 48 h. AID 686970, 2013. Potency, µM (series often up to 46.1 µM), actives largely listed as cytotoxic. hit rate 1.6% among 360,000;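 note: NT is the 2HG producing partner of a matched IDH1 knockdown line; nearly all actives have a fitted effect of over 55% in size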
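A 48-hour cytotoxicity screen used HT-1080-NT cells plated 2 hours before compound delivery. ATP-based CellTiter-Glo luminescence measured viability, normalized to DMSO and no-cell controls.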
ELG1 repair inh: qHTS screen for small molecules that inhibit ELG1-dependent DNA repair in human embryonic kidney (HEK293T) cells expressing luciferase-tagged ELG1; HEK293T ELG1-luciferase reporter, luminescence, 16 h; DNA damage induced by 5-fluorouridine; Potency, µM (top dose mostly 46.1 µM), hits mostly inhibitors; hit rate 2.3% among 330,000; note: nearly all actives have a fitted effect of over 55% in size
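Luminescence from the luciferase reporter, measured 30 min after ONE-Glo reagent at room temperature, was the read-out. Beforehand, 2,000 cells per well were exposed for 16 hr at 37 °C to 5-fluorouridine together with compound or vehicle.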
IL-1B inflam inh: qHTS for Inhibitors of Inflammasome Signaling: IL-1-beta AlphaLISA Primary Screen | hit rate 4.7% among 360,000 | activity change, % at 57.5 µM | THP-1 LPS/ATP IL-1B secretion, AlphaLISA, 16 h; hits give low values; in the data active = activity change below about -50%; inconclusive = mostly about -30% to -49%
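Secreted IL-1B measured by AlphaLISA bead assay after 16 h compound exposure of THP-1 cells; compounds (final up to 57.5 uM) added 1 h before LPS (250 ng/mL) and ATP (1.25 mM) stimulation; lower signal means less secretion.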
DT40 TDP1 no CPT: qHTS for Inhibitors of human tyrosyl-DNA phosphodiesterase 1 (TDP1): qHTS in cells in absence of CPT; DT40 Tdp1-/- hTDP1 cells, no CPT, ATP luminescence, 48 h; Potency, µM (titrated, usually from 46.2 µM), most hits filed as inhibitors; hit rate 15% among 420,000; AID 686978, 2013; note: nearly all actives have a fitted effect of over 55% in size
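No-CPT arm: Tdp1-/-;hTDP1 DT40 cells (400/well) plus compounds, incubated ≥48 hr at 37 °C. Readout CellTiter-Glo luminescence.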
HT1080 IDH1KD tx: qHTS for induction of synthetic lethality in tumor cells producing 2HG: qHTS for the HT-1080-IDH1KD cell line; hit rate 2% among 360,000; Potency, µM (titrated, usually from 46.1 µM), most hits filed as cytotoxic; HT-1080 IDH1 knockdown viability, ATP luminescence, 48 h; AID 686971, 2013
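Assay cells: HT-1080 with IDH1 knockdown, 750 per well, RPMI/5% FBS. Exposure: 48 h at 37 °C following 2 h pre-incubation. Read: CellTiter-Glo luminescence; fitted concentration-response, curve class assigned.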
TDP1 cell CPT: qHTS for Inhibitors of human tyrosyl-DNA phosphodiesterase 1 (TDP1): qHTS in cells in presence of CPT | chicken DT40 Tdp1-/-;hTDP1 cells + 20 nM CPT, ATP luminescence, 48 h | Potency, µM (titrated, usually from 46.2 µM), actives largely listed as inhibitors | AID 686979, 2013 | hit rate 12% among 420,000; note: nearly all actives have a fitted effect of over 55% in size
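Chicken DT40 Tdp1-/- cells stably complemented with human TDP1 were seeded at 400 cells/well in medium containing 20 nM camptothecin, exposed to pin-transferred compounds, and grown at 37 °C for at least 48 hr. Viability was read as ATP luminescence.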
Hits are given with their value; . = inactive; ? = inconclusive; / = no result given; ! = a repeat was not active; [ ] = dose if it differs, or a comment. Unless noted, calls come from the whole dose curve; as a rule, active = well fitted curve in the direction sought with a large enough effect; inconclusive = small, poorly fitted or top-dose-only effect, or another doubt; inactive = no such curve, though single readings can be large; an effect the other way counts as inactive or inconclusive.

SMILES | HT1080NT lethal | ELG1 repair inh | IL-1B inflam inh | DT40 TDP1 no CPT | HT1080 IDH1KD tx | TDP1 cell CPT
CCN(C(=O)Cn1ncc2c(=O)oc3ccccc3c21)c1ccccc1F | / | / | / | ? | / | .
O=C(NCCc1ccc(Cl)cc1)c1ccc(CS(=O)Cc2ccc(Cl)cc2)o1 (stereo not given) | . | ? | ? | . | . | ?
C/C(=N\Nc1nc2ccccc2s1)c1ccc2c(c1)OCO2 | . | ? | . | . | . | ?
COCCNC(=O)CN1C(=O)CCn2nc(-c3cn(C)c4ccccc34)cc21 | / | / | / | . | / | .
Cc1csc2nc(O)c(C(=O)NC3CCCCC3C)c(=O)n12 (stereo not given) | . | . | . | 18µM | . | ?
COCCN(CCOC)c1nc(-c2ccc(Cl)cc2)nc2ccccc12 | . | ? | . | 13µM | . | 18.4µM
COc1cc2cc(CN(CCc3ccccc3C)C(=S)NCCCN(C)C)c(=O)[nH]c2cc1OC | . | . | . | 16µM | . | ?
CCCCCCCCNc1ncnc2ccccc12 | ? | ? | -61 | 0.26µM | ? | 0.29µM
Nc1nc(-c2ccccc2)c(N=Nc2ccccc2Cl)s1 | ? | . | -64 | 16µM | 18µM | .
COc1cccc(O)c1CN1CCC(C(=O)Nc2ccc(-c3cccc(C)c3)cc2)CC1 | 23.1µM | ? | -95.0 | 16.4µM | 18.4µM | ?
Cc1c(-c2nc(-c3ccc4c(c3)OCO4)no2)nnn1-c1cccc(C(F)(F)F)c1 | / | / | / | . | / | .
O=C(CSc1nnc(Cc2csc(Nc3cccc(Cl)c3)n2)o1)N1CCc2ccccc21 | . | ? | ? | 21µM | . | 18µM
O=C1CCN(Cc2ccc(O)cc2)CCN1[C@H](CO)c1ccccc1 | . | . | . | . | . | .
CCN(CC)C1CCN(C(=O)c2cnn(-c3ncc4c(n3)-c3ccccc3CCC4)c2COC)C1 (stereo not given) | / | / | / | . | / | .[9.04 µM]
C#CCOCCOCCOCCNc1nc(N2CCN(C(=O)[C@H](CCCCN)n3cc(C(N)COC(=O)C(F)(F)F)nn3)CC2)nc(N2CCN(C(=O)[C@H](CCCCN)n3cc(C(N)CC(C)C)nn3)CC2)n1 (stereo not given in full) | / | . | / | / | / | /
Cc1ccccc1Cn1c(=N)n(CC(=O)c2ccc([N+](=O)[O-])cc2)c2ccccc21 | . | . | / | 5.17µM | . | 4.11µM
CC(C)OC(=O)CCCCCN1C(=O)CSC1=S | . | . | -55.6 | . | . | .
O=C(Nc1ccc(Cl)c(S(=O)(=O)N2CCOCC2)c1)c1cccs1 | . | 25.9µM | . | ? | . | ?
Cc1ccc(C)c(N2CCN(c3c(CN4CCCC4)c(=O)oc4ccccc34)CC2)c1 | / | / | / | 26µM | / | 21µM
O=C(Nc1ccc(N2CCOCC2)cc1)c1ccc(Br)o1 | . | ? | ? | . | . | .
O=C(NNS(=O)(=O)c1ccc(F)cc1)c1cc2ccccc2cc1O | . | . | . | . | . | .
COc1cccc(-c2cnc3c(NC(C)=O)cc(-c4cccc(NS(C)(=O)=O)c4)cn23)c1 | ? | / | . | 23µM | ? | 26µM
CC(C)(C)c1ccc(OCCC(=O)OCC(=O)Nc2cccnc2Cl)cc1 | . | . | . | 16.4µM | . | ?
CCCN(C(=O)Cn1ncc2c(=O)oc3ccccc3c21)c1cccc(C)c1 | . | / | . | 21µM | . | 23µM!
CN(C)CCN1CCN(C2CN(Cc3cn(Cc4ccccc4C(F)(F)F)nn3)S(=O)(=O)C2)CC1 (stereo not given) | . | / | . | . | . | .
SMILES | HT1080NT lethal | ELG1 repair inh | IL-1B inflam inh | DT40 TDP1 no CPT | HT1080 IDH1KD tx | TDP1 cell CPT
CCN(CC)C(=O)C1CCCN(c2ccc([N+](=O)[O-])cc2/C=N/NC(=O)c2cccc(O)c2)C1 (stereo not given) | . | ? | -61 | ? | . | ?
CCN(CC)CCNC(=O)c1cc2c(=O)n(CC)c3ccccc3c2s1 | . | ? | -56 | 18µM | . | ?
CC(C)NS(=O)(=O)c1ccc(OCC(=O)N2CCN(c3ccccc3F)CC2)cc1 | / | / | / | 15µM | / | ?
Cc1cc(C)c(C(=O)NCc2nc(-c3cccc(NC(=O)C4CCCN(C)C4)c3)oc2C)[nH]1 (stereo not given) | / | / | / | ? | / | .[9.04 µM]
OCC[C@@H]1C[C@H](O)[C@@H](O)[C@]2(Cc3ccccc3CCO2)O1 | . | . | . | . | . | .
O=C1CSC(=NC2CCCCC2)N1 | . | . | -96 | 18µM | . | 23µM
COc1ccc(CN2CCN(C(C)=O)CC2)cc1OC1CCN(C(=O)c2ccc3[nH]c(C)c(C)c3c2)CC1 | / | / | / | . | / | .[9.04 µM]
CC(=O)NC(NC(=S)Nc1ccc(C)cc1C)C(Cl)(Cl)Cl (stereo not given) | . | . | . | . | . | .
CCN(CC)S(=O)(=O)c1ccc(N2CCCCC2)c(NC(=O)/C=C/c2ccc(OC)c(OC)c2)c1 | . | ? | . | ? | . | ?
COc1ccc2nc(N3CCN(C(=O)c4ccc5ncsc5c4)CC3)sc2c1 | . | . | . | ? | . | .
CN(C(=O)c1cnc(N2CCN(c3ncccn3)CC2)c2ccccc12)c1ccc(Cl)cc1 | . | ? | -84 | 21µM | . | ?
O=C1CN(c2nc(-c3cccs3)nc3sc4c(c23)CCCC4)CCN1 | ? | . | -94 | ? | 13µM | ?
NS(=O)(=O)c1ccc(NC(=O)COC(=O)C2(c3ccccc3F)CCCC2)cc1 | . | . | -62 | ? | . | ?
COc1ccc(CCNC(=O)c2cc3c(=O)n4cccc(C)c4nc3n2C)cc1 | / | / | / | ? | / | .
CCCC[C@H]1COCCS(=O)(=O)N1Cc1ccc(F)cc1 | . | . | . | ? | . | ?
COc1ccc(OC)c(S(=O)(=O)N2CCCC2C(=O)N2CCc3ccccc3C2)c1 (stereo not given) | . | . | . | 23µM | . | 15µM

Screens from PubChem BioAssay.
